Data from PubChem BioAssay AID1619 (SRMLSC, 2009).
Among all 220,000 compounds or so, about 830 (0.38%) were called active.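 Rule for the calls: active = compound inhibiting the enzyme by more than half at any dose during confirmatory dose-response retesting; inconclusive = strong single-dose inhibitors picked by rank but not retested; inactive = the rest.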 The list is a sample of the results. Entries with a potency or affinity are not part of this list.

target: Leucine aminopeptidase (Plasmodium falciparum (isolate 3D7)) (UniProt Q8IL11); assay: P. falciparum M17LAP inhibitors, primary screen, biochemical, fluorogenic H-Leu-NHMec substrate, 1536-well (AID 1619); conditions: recombinant M17LAP, H-Leu-NHMec fluorogenic kinetic assay; at 30 µM; stronger effect = higher value;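 note: plate controls were full reaction with DMSO carrier for no effect and no enzyme background for full effect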
Sequence (Q8IL11 whole entry, looked up): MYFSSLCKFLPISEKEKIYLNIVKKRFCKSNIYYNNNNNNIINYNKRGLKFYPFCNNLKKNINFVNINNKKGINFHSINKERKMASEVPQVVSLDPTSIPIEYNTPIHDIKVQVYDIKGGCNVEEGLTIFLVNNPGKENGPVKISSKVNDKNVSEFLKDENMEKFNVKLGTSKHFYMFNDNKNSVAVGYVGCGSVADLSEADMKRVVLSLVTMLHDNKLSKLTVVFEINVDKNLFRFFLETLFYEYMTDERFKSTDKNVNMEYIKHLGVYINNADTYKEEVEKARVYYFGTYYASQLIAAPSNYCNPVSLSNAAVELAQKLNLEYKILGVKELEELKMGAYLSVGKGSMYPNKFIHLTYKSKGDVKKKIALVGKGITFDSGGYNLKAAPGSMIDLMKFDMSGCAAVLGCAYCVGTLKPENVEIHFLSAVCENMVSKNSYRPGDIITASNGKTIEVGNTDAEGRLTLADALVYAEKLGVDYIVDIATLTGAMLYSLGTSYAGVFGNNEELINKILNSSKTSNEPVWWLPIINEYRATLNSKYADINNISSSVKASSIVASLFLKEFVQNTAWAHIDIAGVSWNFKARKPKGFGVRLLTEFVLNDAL

inhibition, inactive:
NC(=O)c1cc(-c2ccncc2)nc2ccc(Cl)cc12 8.6%
Cn1c(=O)n(C)c2cc(S(=O)(=O)Nc3ccccc3O)ccc21 -0.99%
C/C(=C1/SC(N2CC(C)OC(C)C2)=NC1=O)c1ccccc1 (stereo not given) 1.49%
Cc1ccc(S(=O)(=O)Nc2nc(C)cc(NCCN)n2)cc1 -5.52%
CCOC(=O)N1CCN(CCC(=O)Nc2ccc(OC)cc2)CC1 5.12%
Cc1ccc2nsnc2c1S(=O)(=O)Nc1cccc2nsnc12 2.26%
Cc1cc(C)c(S(=O)(=O)Nc2cccc3nsnc23)c(C)c1 3.04%
COC(=O)c1cc(C#N)c(NCc2ccccc2)nc1C -1.82%
Cc1nn(C)cc1CN(C)C(=O)c1cc(COc2ccc(F)cc2F)on1 -16.1%
O=C1OCC2OC(O)C(O)C(O)C2OC(=O)c2cc(O)c(O)c(O)c2-c2c(O)c(O)c3oc(=O)c4c(c(O)c(O)c5oc(=O)c2c3c54)-c2c1cc(O)c(O)c2O (stereo not given) 20.8%
COc1cccc(NC(=O)Cn2c(=O)n(CCC(=O)NCc3ccco3)c(=O)c3ccccc32)c1 -7.32%
CCn1c(N2CCN(CC(=O)c3c(C)n(C)c4ccccc34)CC2)nc2c1c(=O)[nH]c(=O)n2C 16.3%
CN(Cc1nc(Cc2ccccc2F)no1)CC1(N2CCOCC2)CCCCC1 -3.08%
CN(Cc1cc2ccccc2[nH]c1=O)C(=O)COc1ccccc1 -2.37%
O=C1C2CC=C(Cl)CC2C(=O)N1CCc1ccccc1 (stereo not given) 51.8%
O=C1C2CC=C(Cl)CC2C(=O)N1CCC[n+]1ccccc1 (stereo not given) -3.64%
CCOC(=O)N1CCN(C(c2ccc(F)cc2)c2sc3nc(C)nn3c2O)CC1 (stereo not given) -1.83%
CCO/N=C(/C)c1c(O)c(C)c(-c2ccccc2)n(-c2ccccc2)c1=O 45.5%
CC(=O)c1c(O)c(C)c(-c2ccccc2)n(-c2ccccc2)c1=O 31.5%
C/C(=N/O)c1c(O)c(C)c(-c2ccccc2)n(-c2ccccc2)c1=O 46.8%
C=CCO/N=C(\C)c1c(O)c(C)c(-c2ccccc2)n(-c2ccccc2)c1=O 54%
COc1cc(/C=N/NC(=O)c2sc(N)c(C#N)c2C)ccc1O 3.64%
COc1ccc(Cn2c(SC)nc3ccccc32)cc1[N+](=O)[O-] -7.5%
CCCn1nnc(NC(=O)c2ccc(Br)cc2)n1 -4.35%
Cc1ccsc1/C=N/NC(=O)CSCc1ccc(Cl)cc1 3.08%
